Measured values as given in ChEMBL document CHEMBL4513216, “Probing the Open Global Health Chemical Diversity Library for Multistage-Active Starting Points for Next-Generation Antimalarials” (ACS Infect Dis, 2020).
Screen size: about 68,000 compounds; about 2,700 (4%) showed an effect of 50% or more. For the sample, strong results were picked, then their nearest neighbours and some compounds at random.

system: Plasmodium berghei; experiment: Screen against P. berghei liver stage (PbLuc), transformed with Luciferase, at 2uM; type: functional, HepG2; details: tested at 2 uM

| Compound | INHIBITION [%] |
| --- | --- |
| Cc1nc(O)c2nnn(C[C@H]3CCCN3C(=O)c3ccccc3F)c2n1 | 33.64 |
| COCCNC(=O)c1nnc2ccc(N3CCOCC3)cc2n1 | 26.54 |
| CCN(CC)CCn1c(NC(=O)c2scnc2C)nc2ccccc21 | -34.06 |
| CCc1nnc2n1CCN(CC(=O)Nc1cc(C(C)(C)C)nn1C)C2 | 54.85 |
| CCn1ncc2c1NC(=O)C(C#N)C21CCCC1 (stereo not drawn) | -12.09 |
| FC(F)(F)c1ccc2[nH]c([C@H]3CCNC3)nc2c1 | 62.8 |
| CN(C)c1ccc(C(=O)Nc2ccn(Cc3ccccn3)n2)cn1 | -44.17 |
| CC(Cc1ccco1)NC(=O)Nc1ccc(N2CCCC2)nc1 (stereo not drawn) | 5.91 |
| COC(=O)CCCNC(=O)Nc1ccccc1OC | -3.99 |
| CN(Cc1ccccc1CN1CCCC1)C(=O)c1c[nH]c(=O)[nH]1 | 0.31 |
| O=C(Nc1cccnc1)[C@H]1C[C@H]2CN(Cc3ccc(F)cc3)C[C@@H]1O2 | 6.35 |
| CCc1nc(-c2ccc(C(=O)N3CCC4(CC3)OCCO4)cc2)no1 | 59.75 |
| O=C(C1CC(=O)N(c2ccccc2)C1)N1CCC2(CC1)OCCO2 (stereo not drawn) | 28.17 |
| Cc1cnn(CC2CN(Cc3nnc(C(C)C)o3)CCO2)c1 (stereo not drawn) | -11.91 |
| COCCN1CCC(NCc2c(F)cccc2F)C1 (stereo not drawn) | 28.54 |
| CCN(C(=O)CCn1cccn1)C1CC1 | 72.05 |
| CCc1nc(C2CCCN(C(=O)CCn3ccccc3=O)C2)no1 (stereo not drawn) | 54.92 |
| CCC(CNS(C)(=O)=O)Oc1ccccc1F (stereo not drawn) | 14.69 |
| O=C(O)C1(Oc2ccc3ccccc3c2)CCN(c2ccncc2)CC1 | 2.04 |
| CC(C)NC(=O)NC(C)c1nc(-c2ccccc2)cs1 (stereo not drawn) | -22.08 |
| COc1c(C)cnc(CNC(=O)CCOCC(C)C)c1C | 5.17 |
| Cc1nc(C)n(CC2CCCN(Cc3nc(C4CC4)no3)C2)n1 (stereo not drawn) | -38.96 |
| CCN1CCOC(CNCc2cccc(OCc3ccccn3)c2)C1 (stereo not drawn) | 3.06 |
| CCC(CN1CCOCC1)n1cncc1-c1ccc2c(c1)CCN2CC (stereo not drawn) | 8.33 |
| COC1CCN(CCNC(=O)NCC(C)c2cccc(C)c2)CC1 (stereo not drawn) | 38.83 |
| CCc1nc(C2CCCN(C(=O)c3ccc4[nH]cnc4c3)C2)no1 (stereo not drawn) | 52.52 |
| CCC1=NC(SCC(=O)c2ccc(Cl)cc2)c2cc(CC)sc2N1 (stereo not drawn) | -77.67 |

| Compound | INHIBITION [%] |
| --- | --- |
| CC(C)(C)CC(=O)NCC(=O)Nc1ccn(Cc2ccccc2)n1 | 43.87 |
| Cn1cc(N2CCN(c3ccc(C#N)cc3Br)CC2=O)cn1 | 42.2 |
| OC1(CNC2CCN(c3ccccn3)CC2)CCc2ccccc21 (stereo not drawn) | 29.13 |
| Cc1nc(C)n(CC2CCCN(Cc3cn4c(C)cccc4n3)C2)n1 (stereo not drawn) | 60.64 |
| CN1Cc2c(C(=O)NC3CCCCC3)ncn2-c2ccccc2S1(=O)=O | -2.38 |
| CCCc1nc(C)c(C(=O)NS(=O)(=O)c2ccc(C#N)cc2)s1 | 55.63 |
| Cc1ccc(NS(=O)(=O)c2cc3c(c(C(=O)O)c2)OCCO3)cc1C | -19.1 |
| O=C(CN1C(=O)CCC1=O)N1CCOCC1 | 9.1 |
| Cc1noc(C)c1NC(=O)NC1CCN(C(=O)OC(C)(C)C)CC1 | 11.92 |
| Cc1cc(NC(=O)CN2CCCC2c2c(C)nn(C)c2C)on1 (stereo not drawn) | 26.76 |
| Cc1ccccc1-c1cc(NC(=O)NC2CCC(O)CC2)n(CCO)n1 (stereo not drawn) | 14.82 |
| Cn1ccnc1CN1CCN(c2ccc(C#N)cc2F)CC1 | -5.15 |
| CC1CCCN(CCCNC(=O)Cc2csc(-c3ccoc3)n2)C1 (stereo not drawn) | 50.61 |
| COCc1cc(N(C)Cc2cnccn2)nc(C(C)(C)C)n1 | 10.03 |
| COCC(Nc1ncnc2sc(C(=O)O)c(C)c12)c1ccnn1C (stereo not drawn) | -1.87 |
| O=C(NCCn1nc2ccccn2c1=O)c1cc(C2CC2)[nH]n1 | 25.03 |
| O=C(Cc1csc(-c2ccoc2)n1)NCCCN1CCCCC1 | 6.85 |
| CCc1ccc2c(C3CN(S(C)(=O)=O)C3)ncn2c1 | 28.81 |
| CC(C(=O)NCc1ccnc(N2CCCCCC2)c1)n1cccn1 (stereo not drawn) | 53.33 |
| CCc1ncncc1C(=O)N1CCCN(Cc2ccc(C)cc2)CC1 | -8.84 |
| CN1CCC2(COCc3cnc(N4CCOCC4)nc32)C1 (stereo not drawn) | 18.97 |
| CN(CC(=O)Nc1ccccc1C(=O)NC1CC1)Cc1ccccc1Cl | 19.66 |
| CNc1nc(C(=O)N2CCn3nc(C(=O)OC)cc3C2)cs1 | -0.15 |
| CNC(=O)c1cc2c(nc1N(C)C)CCN(c1ncc(C)cn1)CC2 | -37.2 |
| Cc1ncccc1CNC(CCO)C1CCCCC1 (stereo not drawn) | -16.72 |
| O=C(CN1C(=O)CCC1=O)N1CCC(S(=O)(=O)Cc2ccco2)CC1 | 53.81 |
